# In PubChem BioAssay (NCI):
# The panel holds about 83,000 compounds, 20% with a hit somewhere; the sample as a whole holds those more often.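 48-hour exposure, single concentration, 96-well plates; percent growth endpoint where 0 means no net growth. Active: below 10.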 The source made the active and inactive calls.
# Tested on: DU-145 prostate
# Test: NCI-60 one-dose screen, 48 h (100 = growth as untreated, 0 = no growth, -100 = all killed)
# Details: 10 µM unless noted
row,SMILES,growth
1,COc1ccc(N=C2CSc3nnc(-c4cc(F)c(Cl)cc4Cl)n3N2)cc1,-48.9% (active)
2,Nc1c(C(=O)Nc2cccc(Cl)c2)sc2nc3c(cc12)C(=O)CCC3,11.6% (inactive)
3,COc1ccc(CNc2c3ccccc3nc3ccc(OC)cc23)cc1,20% (inactive)
4,CCOC(=O)c1cc(C(=O)OCC)c(C)nc1C,109% (inactive)
5,NC(=O)N/N=C\c1ccc([N+](=O)[O-])o1,105% (inactive)
6,Cc1ccc(NC(=O)c2sc3nc4c(cc3c2N)C(=O)CCC4)cc1Cl,109% (inactive)
7,COc1ccc(-n2c(COc3ccc(F)cc3)n[nH]c2=S)cc1,112% (inactive)
8,COc1ccccc1-[n+]1cc(-c2ccc(-c3ccccc3)cc2)n2c1CCCCC2,20.7% (inactive)
9,Nc1cc(C(=O)O)cc(C(=O)O)c1,145% (inactive)
10,CN(C)c1nc(-c2cccs2)n2nc(-c3ccco3)cc2n1,116% (inactive)
11,O=C(Nc1cccc(-n2ccc3c(NC(=O)c4ccccc4)nccc32)c1)c1ccc(N2CCOCC2)c(C(F)(F)F)c1,18.7% (inactive)
12,CNC(=O)c1c(NC(=O)c2ccc(C(C)C)cc2)sc2c1CCC(=O)C2,23.4% (inactive)
13,CC(CN1CCN(CC(C)Nc2ccnc3cc(Cl)ccc23)CC1)Nc1ccnc2cc(Cl)ccc12 (stereo not drawn),30% (inactive)
14,Cc1c2c(cc3c1[nH]c1ccccc13)C=NCC2,94.9% (inactive)
15,CC(C)c1ccc2c(c1)CCC1C2CCCC1(C)NCc1ccccc1 (stereo not drawn),75% (inactive)
16,CC1(C)OC2OC3C(CN)OC(c4ccccc4)OC3C2O1 (stereo not drawn),108% (inactive)
17,O=C1Nc2ccc(Br)cc2/C1=N/c1nc(-c2ccccc2)cs1,89.3% (inactive)
18,CS(=O)(=O)c1ccc(C(=O)N/N=C/c2ccccc2Cl)cc1,98.8% (inactive)
19,Cc1ccc(Nc2cccc3ccccc23)cc1,109% (inactive)
20,CCCCc1nc(Cl)c(C2CC(c3ccc(S(N)(=O)=O)cc3)=NN2c2ccc(C#N)cc2)[nH]1 (stereo not drawn),104% (inactive)

row,SMILES,growth
1,O/N=C1\c2ccccc2-c2ccc(Br)cc21,110% (inactive)
2,CCN(CC)CCCC(C)Nc1c(-c2ccccc2)cnc2cc(Cl)ccc12 (stereo not drawn),87.5% (inactive)
3,OC(COCc1ccccc1)COCc1ccccc1,122% (inactive)
4,O=C(CC(=O)c1cccc(Cl)c1)c1cccc(Cl)c1,42.6% (inactive)
5,O=C1CCCN1C1CCN2CCCc3cccc1c32 (stereo not drawn),119% (inactive)
6,CC(C)(C)[Si](C)(C)OC1[C@@H](CNC(N)=O)O[C@@H](n2cnc3c(NC(=O)Nc4ccccc4)ncnc32)[C@H]1O[Si](C)(C)C(C)(C)C (stereo partly drawn),72.6% (inactive)
7,NC(CCC(=O)NC(CS)C(=O)NCC(=O)O)C(=O)O (stereo not drawn),112% (inactive)
8,C/C(=N\NC(=O)CSc1nc2ccccc2c(=O)n1CCc1ccc(S(N)(=O)=O)cc1)c1ccc(Br)cc1,99% (inactive)
9,CC(C)CCSc1nc(Nc2ccccc2)c(C#N)c(-c2ccc(F)cc2)n1,82.3% (inactive)
10,CCOC(=O)C1OC2(CCCC2)OC1C(=O)OCC (stereo not drawn),125% (inactive)
11,CS(=O)(=O)c1ccc(C(=O)N/N=C/c2ccccc2O)cc1,40.4% (inactive)
12,O=C(NCCN1CCCC1)n1cc(-c2ccncc2)c(-c2cc(O)cc(Cl)c2)n1,104% (inactive)
13,C[C@@H]1N=C(c2ccc3ccccc3c2)Nc2nc3ccccn3c2C1=O,73.3% (inactive)
14,CNCCCn1c2c(c3ccc(Cl)cc3c1=O)C(=O)c1cc(OC)cnc1-2,-85.2% (active)
15,CC(=O)Oc1ccccc1C(=O)Nc1ncc([N+](=O)[O-])s1,32.1% (inactive)
16,O=C1/C(=C/c2ccccc2)SC(=Nc2ccccc2)N1Nc1ccccc1,22% (inactive)
17,Oc1c(C(Nc2cccc3ccccc23)c2ccccc2)ccc2cccnc12 (stereo not drawn),35% (inactive)
18,COc1ccc(CC2c3cc(OC)c(OC)cc3CC[N+]2(C)CCC(=O)OCCCCCOC(=O)CC[N+]2(C)CCc3cc(OC)c(OC)cc3C2Cc2ccc(OC)c(OC)c2)cc1OC (stereo not drawn),99.8% (inactive)
19,CCn1c(Cc2ccccc2Nc2c(Cl)cccc2Cl)nnc1SCC(=O)Nc1ccccc1C(F)(F)F,103% (inactive)

# Tested on: K-562 leukemia
# Test: as above
# Details: 10 µM unless noted
row,SMILES,growth
1,COc1ccc(N=C2CSc3nnc(-c4cc(F)c(Cl)cc4Cl)n3N2)cc1,-58.4% (active)
2,Nc1c(C(=O)Nc2cccc(Cl)c2)sc2nc3c(cc12)C(=O)CCC3,22.8% (inactive)
3,COc1ccc(CNc2c3ccccc3nc3ccc(OC)cc23)cc1,0.27% (active)
4,CCOC(=O)c1cc(C(=O)OCC)c(C)nc1C,91.4% (inactive)
5,NC(=O)N/N=C\c1ccc([N+](=O)[O-])o1,101% (inactive)
6,Cc1ccc(NC(=O)c2sc3nc4c(cc3c2N)C(=O)CCC4)cc1Cl,93% (inactive)
7,COc1ccc(-n2c(COc3ccc(F)cc3)n[nH]c2=S)cc1,129% (inactive)
8,COc1ccccc1-[n+]1cc(-c2ccc(-c3ccccc3)cc2)n2c1CCCCC2,10.5% (inactive)
9,Nc1cc(C(=O)O)cc(C(=O)O)c1,96.6% (inactive)
10,CN(C)c1nc(-c2cccs2)n2nc(-c3ccco3)cc2n1,106% (inactive)
11,O=C(Nc1cccc(-n2ccc3c(NC(=O)c4ccccc4)nccc32)c1)c1ccc(N2CCOCC2)c(C(F)(F)F)c1,5.25% (active)
12,CNC(=O)c1c(NC(=O)c2ccc(C(C)C)cc2)sc2c1CCC(=O)C2,1.86% (active)
13,CC(CN1CCN(CC(C)Nc2ccnc3cc(Cl)ccc23)CC1)Nc1ccnc2cc(Cl)ccc12 (stereo not drawn),-21.9% (active)
14,Cc1c2c(cc3c1[nH]c1ccccc13)C=NCC2,62.3% (inactive)
15,CC(C)c1ccc2c(c1)CCC1C2CCCC1(C)NCc1ccccc1 (stereo not drawn),11.1% (inactive)
16,CC1(C)OC2OC3C(CN)OC(c4ccccc4)OC3C2O1 (stereo not drawn),104% (inactive)
17,O=C1Nc2ccc(Br)cc2/C1=N/c1nc(-c2ccccc2)cs1,82.4% (inactive)
18,CS(=O)(=O)c1ccc(C(=O)N/N=C/c2ccccc2Cl)cc1,67.5% (inactive)
19,Cc1ccc(Nc2cccc3ccccc23)cc1,63% (inactive)
20,CCCCc1nc(Cl)c(C2CC(c3ccc(S(N)(=O)=O)cc3)=NN2c2ccc(C#N)cc2)[nH]1 (stereo not drawn),69.5% (inactive)

row,SMILES,growth
1,O/N=C1\c2ccccc2-c2ccc(Br)cc21,98.7% (inactive)
2,CCN(CC)CCCC(C)Nc1c(-c2ccccc2)cnc2cc(Cl)ccc12 (stereo not drawn),13.3% (inactive)
3,OC(COCc1ccccc1)COCc1ccccc1,99.3% (inactive)
4,O=C(CC(=O)c1cccc(Cl)c1)c1cccc(Cl)c1,20.8% (inactive)
5,O=C1CCCN1C1CCN2CCCc3cccc1c32 (stereo not drawn),109% (inactive)
6,CC(C)(C)[Si](C)(C)OC1[C@@H](CNC(N)=O)O[C@@H](n2cnc3c(NC(=O)Nc4ccccc4)ncnc32)[C@H]1O[Si](C)(C)C(C)(C)C (stereo partly drawn),35.2% (inactive)
7,NC(CCC(=O)NC(CS)C(=O)NCC(=O)O)C(=O)O (stereo not drawn),84.2% (inactive)
8,C/C(=N\NC(=O)CSc1nc2ccccc2c(=O)n1CCc1ccc(S(N)(=O)=O)cc1)c1ccc(Br)cc1,54.3% (inactive)
9,CC(C)CCSc1nc(Nc2ccccc2)c(C#N)c(-c2ccc(F)cc2)n1,38.8% (inactive)
10,CCOC(=O)C1OC2(CCCC2)OC1C(=O)OCC (stereo not drawn),112% (inactive)
11,CS(=O)(=O)c1ccc(C(=O)N/N=C/c2ccccc2O)cc1,40.5% (inactive)
12,O=C(NCCN1CCCC1)n1cc(-c2ccncc2)c(-c2cc(O)cc(Cl)c2)n1,82% (inactive)
13,C[C@@H]1N=C(c2ccc3ccccc3c2)Nc2nc3ccccn3c2C1=O,27.6% (inactive)
14,CNCCCn1c2c(c3ccc(Cl)cc3c1=O)C(=O)c1cc(OC)cnc1-2,-66% (active)
15,CC(=O)Oc1ccccc1C(=O)Nc1ncc([N+](=O)[O-])s1,-8.68% (active)
16,O=C1/C(=C/c2ccccc2)SC(=Nc2ccccc2)N1Nc1ccccc1,4.55% (active)
17,Oc1c(C(Nc2cccc3ccccc23)c2ccccc2)ccc2cccnc12 (stereo not drawn),11.6% (inactive)
18,COc1ccc(CC2c3cc(OC)c(OC)cc3CC[N+]2(C)CCC(=O)OCCCCCOC(=O)CC[N+]2(C)CCc3cc(OC)c(OC)cc3C2Cc2ccc(OC)c(OC)c2)cc1OC (stereo not drawn),111% (inactive)
19,CCn1c(Cc2ccccc2Nc2c(Cl)cccc2Cl)nnc1SCC(=O)Nc1ccccc1C(F)(F)F,72.5% (inactive)
